Consider 99 compounds from PubChem BioAssay AID1578 (Sanford-Burnham Center for Chemical Genomics, 2009).

Out of some 290,000 compounds screened, about 3,000 (1%) were called active. The sample holds actives, similar compounds and a random draw of the others, so the mix is not that of the screen. Unmarked numbers belong to inactive results. Rule as the data show it: active = inhibition mostly above about 36% (no sharp cut-off); inactive = mostly below about 34%.

The assay can be described thus: inhibition of NOD1-driven NF-kB reporter – cell-based, luminescence, uHTS, primary screen (AID 1578).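 Also: HEK-293T reporter cells stimulated with the NOD1 agonist gamma-tri-DAP.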 The conditions noted are these: NOD1-driven NF-kB luciferase reporter cells, at 4 µM, stronger effect = higher value. (In a reporter assay the amount or activity of a reporter protein is the signal.)
As for `CCOC(=O)c1c(C)[nH]c(C(=O)CSc2nc(C)cc(C)n2)c1C`, the inhibition (commonly the change of the read-out against control, counted positive when it falls) is -15.5%.

For `CCCCCn1ccc(=N)cc1`, the inhibition is 13.1%.

Turning to `CCCCCCCn1c2c(c(=N)c3ccccc31)CCC2`, the inhibition was 77.4% (active).

With `N#Cc1ccc(Oc2ccc(-c3nc4ccccc4nc3-c3ccccc3)cc2)cc1C#N`, the inhibition is 3.3%.

For `Cc1ccc(C(=O)Nc2cccc(C(=O)NCc3ccccc3)c2)cc1`, the inhibition is -41.3%.

For the compound `N#CCCn1c(SCC(=O)NCc2ccco2)nc2ccccc21`, the inhibition was -13.3%.

On to `C=CCNC(=O)[C@@H]1CSC2c3ccc(OC)c(OC)c3C(=O)N21` (some centres undefined), for which the inhibition is -8.1%.

With `Oc1ccc(N=Nc2ccc3c(c2)OCO3)c2ccccc12`, the inhibition was 109% (active).

With `Cc1cccnc1CN1CCN(C(=O)CCc2nnc(CCc3ccccc3)o2)CC1`, the inhibition was -55.3%.

`O=C(CSc1ncnc2c1oc1ccccc12)NCc1ccc(F)cc1`: the inhibition was 19.3%.

For `CCOC(=O)c1c(C2CC2)csc1NC(=O)COC(=O)c1cc(OC)c(OC)cc1[N+](=O)[O-]`, the inhibition is -39.9%.

`CC(NC(=O)NC(=O)c1ccc(Cl)cc1Cl)C1CC1` (centres undefined): the inhibition was -53%.

With `Cc1ccc(S(=O)(=O)C(CCC(=O)c2ccc(Cl)cc2)C(N)=O)cc1` (centres undefined), the inhibition is 9.7%.

On to `CCCCCC1CC(=O)N(Cc2ccc(Cl)cc2)C(=O)N1` (centres undefined), for which the inhibition was 7.7%.

With `CCn1nc(C)c(Br)c1Nc1ccc(Br)cc1`, the inhibition is 7.5%.

For the compound `Cc1cc(C)c2c(N)c(C(=O)c3ccc(Br)cc3)oc2n1`, the inhibition was 68.7% (active).

Regarding `O=C1c2ccccc2C(=O)c2c1cccc2-n1nnc2ccccc21`, the inhibition was 3.1%.

Regarding `COc1cccc(CNC(=O)CCC2CCCN(C(=O)Cc3ccccc3F)C2)c1` (centres undefined), the inhibition was -26.2%.

Take `COc1ccc(S(=O)(=O)NCCc2c(C)nn(C)c2Oc2ccccc2)cc1`: the inhibition was -4.8%.

As for `Cc1ccccc1OCCCC(=O)Nc1nccs1`, the inhibition is 6.5%.

As for `COc1ccccc1C1C(C#N)=C(N)N(c2cccnc2)C2=C1C(=O)CC(C)(C)C2` (centres undefined), the inhibition was -21.9%.

Take `COc1ccc(C(=O)NCC(=O)OCC(=O)Nc2cc(OC)ccc2OC)cc1`: the inhibition is -4.7%.

On to `O=C(NC1CC1)c1ccc(-c2nc3ccccc3s2)s1`, for which the inhibition was 70.1% (active).

Turning to `Cc1ccc(SCC(=O)NCCN2C(=O)CSC2=O)c(C)c1`, the inhibition was -23.2%.

Turning to `COC(=O)c1ccc(N/N=C/c2cc([N+](=O)[O-])cc(OC)c2O)cc1`, the inhibition is -49.6%.

For `CC(C)C1CC(c2ccccc2)(C(CN)CO)CCO1` (centres undefined), the inhibition was -22.3%.

On to `CCOc1ccc(NC(=O)c2cc(=O)[nH]c3ccccc23)cc1`, for which the inhibition was -21.6%.

Turning to `Brc1c(CSc2nc3ccccc3o2)nc2ncccn12`, the inhibition is -66.9%.

Regarding `COCCn1c(C)cc(C(=O)COC(=O)c2ccc(Br)o2)c1C`, the inhibition is -30.4%.

In the case of `Cc1ccc(-c2nnn(CC(=O)N(CCN3CCOCC3)C(C(=O)NC(C)(C)C)c3ccc(C)o3)n2)cc1` (centres undefined), the inhibition was -14.8%.

As for `C/C(=N\NC(=O)c1c(Br)cnn1C)c1ccc(NC(=O)c2ccc(F)cc2)cc1`, the inhibition was -45.8%.

With `O=S(=O)(c1ccc(F)cc1)N1CCn2c(nc3ccccc32)C1`, the inhibition was -11.7%.

`Cn1c(O)c(N=NC(=O)CNC(=O)/C=C/c2ccccc2)c2ccccc21`: the inhibition is 24.3%.

As to `Fc1cccc(CN2CCN(Cc3nc(CCc4ccccc4)no3)CC2)c1`, the inhibition was -21.1%.

In the case of `O=C(Nc1ccncc1)Nc1cccc(C(F)(F)F)c1`, the inhibition was 3.5%.

As to `CC(=O)c1cnc2nc(SCc3ccccc3)nn2c1C`, the inhibition is -36%.

In the case of `Cc1[nH]c2ccccc2c1C(=O)/C=C\c1ccccc1Cl`, the inhibition was -16.5%.

In the case of `O=C(Nc1ccc2c(c1)nc1n2CCN(Cc2ccccc2)C1)c1cccs1`, the inhibition is 89.9% (active).

Take `O=C(CCNS(=O)(=O)/C=C/c1ccccc1)NCCc1c[nH]c2ccccc12`: the inhibition is -0.1%.

For the compound `Cc1ccc(-n2c(-c3ccncc3)n[nH]c2=S)cc1C`, the inhibition is -5.7%.

Turning to `COc1ccc(-c2cc(-c3ccccc3)nc(Cl)n2)cc1OC`, the inhibition is 12%.

For `CC1=CS/C(=C(/C#N)C(=O)NCc2ccco2)N1c1ccccc1`, the inhibition is 4%.

For the compound `COC(=O)CN(c1ccc(OC)c(OC)c1)S(C)(=O)=O`, the inhibition was -16%.

Turning to `CC(C)n1c(O)c(N=NC(=O)CNC(=O)c2cccnc2)c2ccccc21`, the inhibition is -19.7%.

`Cc1cc(C(=O)CC#N)c(C)n1-c1c(C)n(C)n(-c2ccccc2)c1=O`: the inhibition was -19.8%.

As to `C/C(=N\Nc1ncc(Cl)cc1Cl)c1ccccn1`, the inhibition is 103% (active).

As to `Cc1[nH]n(-c2ncc(-c3ccccc3)s2)c(=O)c1C(c1ccc(Br)cc1)C(C#N)C#N` (centres undefined), the inhibition is 32.7%.

As for `CC1(C)CC(N2CCN(c3ccccc3)CC2)=CC(=[N+]2CCCC2)C1`, the inhibition is 55%.

On to `CN(C)c1ccc(C(=O)Nc2nc3c(s2)CCCC3)cc1`, for which the inhibition was 25.6%.

Turning to `O=C(/C=C/c1ccc([N+](=O)[O-])o1)NNC(=O)c1ccc(F)cc1`, the inhibition is 66.9% (active).

For `Cc1nn(-c2ccccc2)nc1C(=O)Nc1nnc(C(F)(F)F)s1`, the inhibition was 54.4% (active).

As for `COc1ccc(/C=N/Nc2ccc(C(=O)O)cc2)cc1OC`, the inhibition is -8.6%.

Consider `COc1cc(/C=C/C(=O)c2ccc(O)cc2)ccc1OCC#N`, for which the inhibition is 29.2%.

With `Nc1nc(-c2ccccc2)c(N=Nc2cccnc2)s1`, the inhibition was 69.6% (active).

Regarding `O=C(NCc1ccccc1)C1=C[C@@H](c2csc3ccccc23)C[C@@H](OCc2ccc(CO)cc2)O1`, the inhibition is 43.8% (active).

With `Cc1ccc(C(=O)NNC2=Nc3cccc4cccc2c34)cc1`, the inhibition is 34%.

For `O=C(NCc1cccs1)c1cnc2ccccn2c1=O`, the inhibition is -8.1%.

As for `N#C/C(=C(/O)COC(=O)c1ccc(O)cc1)c1nc2ccccc2[nH]1`, the inhibition was -5.6%.

As for `CCC(=O)Nc1ccc(Cl)c(NC(=O)c2ccccc2OC)c1`, the inhibition was 57.1% (active).

Consider `COc1ccnc(Oc2ccc(F)cc2)c1C(=O)N/C=N/OCc1ccc(F)cc1`, for which the inhibition is -24%.

`COc1cccc2c(Nc3ccccc3C)cc(C)nc12`: the inhibition was 6.4%.

Consider `C(=C1/CCCC2=C1Nc1ncnn1C2c1ccccc1)/c1ccccc1` (centres undefined), for which the inhibition is 3.1%.

`COCC1CCN(C(=O)c2cc(COc3ccccc3SC)on2)C1` (centres undefined): the inhibition is -17.6%.

As for `COc1ccc2c(c1)N(C)/C(=C/c1cccc[n+]1C)S2`, the inhibition was 2.2%.

`O=S(=O)(CC(CN1CCCC1)N1CCCC1)c1ccc2ccccc2c1` (centres undefined): the inhibition is 51.2% (active).

Take `Cc1ccc(S(=O)(=O)c2nc(S(C)(=O)=O)sc2N2CCCCC2C)cc1` (centres undefined): the inhibition is 55.1% (active).

In the case of `CC12CN3CCN(CC(C3)C1(O)CN1CCOCC1)C2` (centres undefined), the inhibition was -10.8%.

For the compound `O=C(CN1CCCC1=O)NC1(C(F)(F)F)NC(=O)N(Cc2ccccc2)C1=O` (centres undefined), the inhibition is -22.8%.

With `CC(=O)c1c(C)nc(-c2ccccc2)nc1NC(=O)C(C)C`, the inhibition was -18%.

As to `O=C(CN1CCc2ccccc2C1)NCC(=O)Nc1ccc(F)cc1`, the inhibition is -25.2%.

As to `c1ccc(OCc2nnc3sc(C4COc5ccccc5O4)nn23)cc1` (centres undefined), the inhibition is 1.5%.

For `C/C(=N/NC(=O)c1ccc(C)s1)c1cccnc1`, the inhibition is -53.1%.

Consider `COc1cc(/C=N/O)ccc1OCc1ccc(C(=O)O)cc1`, for which the inhibition is 100% (active).

`Cc1cccc(-n2ncc3c2CCCC3NC(=O)c2ccc[n+]([O-])c2)c1C` (centres undefined): the inhibition was -3.9%.

With `CNC(=S)Nc1cccc2[nH]ncc12`, the inhibition was -6.5%.

As for `Cn1c(SCC(=O)NCCc2ccccc2)nnc1C1CCCCC1`, the inhibition is -6.8%.

Turning to `Cn1ccnc1SCC(=O)c1ccc([N+](=O)[O-])cc1`, the inhibition was -21.2%.

As for `O=C(NCc1ccco1)C(c1ccccc1F)N(CC1CCCO1)C(=O)Cn1nnc2ccccc21` (centres undefined), the inhibition was -7%.

Take `COc1ccc(S(=O)(=O)N2CCC(C(=O)N[C@@H](C)C(=O)NCc3cccc(OC)c3)CC2)cc1`: the inhibition was -4.9%.

With `CSc1ccc(C(=O)C2CCCN(C(=O)c3ccc(C)nc3)C2)cc1` (centres undefined), the inhibition is -25.1%.

In the case of `Cc1ccc(/C=C2/SC(=Nc3ccc(F)cc3)NC2=O)s1`, the inhibition was -8.8%.

Consider `O=C(Nc1nc2cc3c(cc2s1)OCCO3)c1cccc(S(=O)(=O)N2CCOCC2)c1`, for which the inhibition was 5.8%.

As for `CCOC(=O)C1=C(C)N=c2s/c(=C\c3ccc(O)c([N+](=O)[O-])c3)c(=O)n2C1c1ccccc1OC` (centres undefined), the inhibition is 8.4%.

Consider `Cc1cc(N2CC(C(=O)Nc3nccs3)CC2=O)ccc1C(C)C` (centres undefined), for which the inhibition was -22.4%.

`O=C(NC12CC3CC(CC(C3)C1)C2)N1CCN(c2ccccc2)CC1`: the inhibition is -18%.

Turning to `C=CCn1c(Oc2cccc(C)c2)nc2c1c(=O)n(C)c(=O)n2C`, the inhibition was -2.9%.

Regarding `Cc1ccc(Cn2c(S(=O)(=O)O)nc3ccccc32)cc1`, the inhibition was -25.7%.

For `CC(C)(C)c1ccc(Oc2ccc(N)cc2)cc1`, the inhibition is 82% (active).

`O=C(/C=C/c1cccnc1)/C=C/c1cccnc1`: the inhibition was 49.7% (active).

As to `COC(=O)c1cnn(-c2ccc(Cl)cc2)c1/C=N/NC(N)=S`, the inhibition is 5.8%.

`O=C(O)c1cc(S(=O)(=O)O)cc(Nc2c3ccccc3nc3ccccc23)c1O`: the inhibition was 30.7% (active).

Consider `COc1ccc(-c2nnc(SCC(=O)N3c4ccccc4Sc4ccccc43)o2)cc1`, for which the inhibition is -16.3%.

As for `COCCNC(=O)Cn1c(=O)n(C)c2ccccc21`, the inhibition was -14%.

On to `O=C(CSc1nnc(CNC(=O)c2c(F)cccc2F)o1)NCc1ccccc1`, for which the inhibition is -29.1%.

Turning to `CCOC(=O)C1=C(O)c2ccccc2C(=O)/C1=C\c1ccc(CC)cc1`, the inhibition was 15.2%.

Consider `O=C(Nc1cccnc1Cl)c1ccc2c(Cl)c3c(nc2c1)CCC3`, for which the inhibition was -39.9%.

Regarding `Cc1c(O)ccc2c(CC(=O)N[C@@H](Cc3c[nH]c4ccccc34)C(=O)O)cc(=O)oc12`, the inhibition was -0.1%.

`Cc1ccc2cc(C=O)c(Cl)nc2c1`: the inhibition is -3.3%.

Turning to `C/C(=N/NC(=O)c1nnn(-c2nonc2N)c1-c1ccccc1)c1ccncc1`, the inhibition was -26.6%.
